This is a sample that favours compounds with a hit; in the whole collection about 1.5% have one here.
N-glyco inh – blocks N-linked glycosylation in D54 reporter cells | D54 ERlucT glycosylation luciferase reporter, 24 h; percent of 100 nM tunicamycin response | reporter increase, % at 12.5 µM | 0.23% of 360,000 active | AID 588692;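 active = mean luciferase reporter signal, scaled so untreated is 0 and the glycosylation-blocking control 100, at or above a set limit in every replicate; inconclusive = mean reaches the limit but not every replicate does; inactive = mean below the limit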;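 note: luciferase carries N-glycosylation sites so blocking glycosylation raises the light; 0% = median of neutral control wells and 100% = median of 100 nM tunicamycin wells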
RAD52 anneal inh – RAD52 (human) annealing inhibition; P43351; recombinant RAD52 DNA annealing, FRET fluorescence; inhibition, % at 18.7 µM; 0.46% of 360,000 active;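 active = every replicate showing at least 50% inhibition; inconclusive = mean inhibition at least 50% but not in every replicate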
dFosB activator – mouse delta FosB homodimer activation | purified delta FosB, TAMRA-CDK5 oligo fluorescence polarization; percent of positive-control signal above neutral wells | 0.99% of 340,000 active | AID 493131 | P13346 | activation, % at 25 µM;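 active = mean activation above about 17%, with every replicate also reaching it, limit read from the data, passing the limit was not always enough; inconclusive = only one of the two conditions met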
PvdQ inh – P. aeruginosa PvdQ acylase inhibition; purified PvdQ acylase, fluorescence plate reader; inhibition, % at 10 µM; 0.063% of 340,000 active; in the data active = inhibition above about 30%, passing the limit was not always enough; inconclusive = no clear call, values can overlap the other calls;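 note: 0% = vehicle neutral wells and 100% = reference inhibitor wells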
RAD54 inh – inhibitors of human RAD54 branch migration | RAD54 Holliday junction branch migration, FAM/BHQ fluorescence | inhibition, % at 10.4 µM | 0.14% of 360,000 active;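 active = mean normalized replicate activity at least 40 and at least half of replicates scoring 40 or more; inconclusive = only one of the two criteria met; inactive = mean below 40 and under half of replicates reaching 40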;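 note: 0% = median of neutral control wells and 100% = median of positive control wells; inhibitors cause a drop in the FAM fluorescence signal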
Target sequence (Q92698 whole entry, looked up): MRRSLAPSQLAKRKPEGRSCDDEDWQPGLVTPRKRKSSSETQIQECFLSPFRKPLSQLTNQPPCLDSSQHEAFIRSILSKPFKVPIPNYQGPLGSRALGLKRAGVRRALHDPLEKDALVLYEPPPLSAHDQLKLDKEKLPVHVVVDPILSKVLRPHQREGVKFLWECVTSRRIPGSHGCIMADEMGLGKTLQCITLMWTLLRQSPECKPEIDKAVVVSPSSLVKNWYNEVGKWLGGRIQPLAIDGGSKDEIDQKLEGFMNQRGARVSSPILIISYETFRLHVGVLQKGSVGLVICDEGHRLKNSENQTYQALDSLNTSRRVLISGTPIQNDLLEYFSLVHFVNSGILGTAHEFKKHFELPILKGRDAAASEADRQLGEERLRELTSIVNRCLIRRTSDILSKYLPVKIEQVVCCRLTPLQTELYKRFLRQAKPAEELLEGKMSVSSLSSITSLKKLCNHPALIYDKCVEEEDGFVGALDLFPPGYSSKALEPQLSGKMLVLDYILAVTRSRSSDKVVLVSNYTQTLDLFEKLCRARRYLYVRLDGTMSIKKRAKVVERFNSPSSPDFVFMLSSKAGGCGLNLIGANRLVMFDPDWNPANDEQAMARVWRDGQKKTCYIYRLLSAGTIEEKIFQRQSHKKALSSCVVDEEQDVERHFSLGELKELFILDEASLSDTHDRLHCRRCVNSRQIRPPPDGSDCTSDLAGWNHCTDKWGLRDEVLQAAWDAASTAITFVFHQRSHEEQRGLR
F508del corr – CFTR F508del correction in bronchial cells; CFBE cells, YFP halide quenching; stimulated with forskolin plus potentiator P3; % fluorescence drop versus neutral controls; activity (quench increase), % at 7.58 µM; 0.36% of 350,000 active;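 active = mean added fluorescence quench of at least 8% versus neutral control, with both replicates also reaching 8%; inconclusive = only one of the mean or replicate conditions met; inactive = mean below 8% and not both replicates reaching 8%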;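 note: cells transiently co-express mutant CFTR-F508del with the halide-sensitive YFP; corrector assay measuring rescue of mutant channel to the surface after 24 h compound exposure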
DNA binding – counter-screen for Rad54 inhibitors: DNA binding compounds | shares compounds with RAD54 inh | AC50, µM (highest dose often 35 µM), for the others: at the top dose activity change, negative = DNA binding | 8% of 460 active | Acridine orange-DNA displacement, fluorescence polarization, 20 min;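 active = signal drop giving an AC50 within twice the top valid tested concentration of each sample, actives reach about 35 µM in these data; inactive = activity opposite to expected, plus the rest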;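 note: polarization loss reports compound binding to salmon sperm DNA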
RAD52 DNA ctr – binds DNA, flagging false RAD52 inhibitor hits; AC50, µM; AID 652128; Salmon sperm DNA/acridine orange FP displacement, DNA binding; shares compounds with RAD52 anneal inh; 8% of 1,000 active;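 active = fitted half-maximal concentration for signal loss at or below twice the highest dose tested, in every separate run, actives reach about 64 µM in these data; inconclusive = runs disagree, or flat partial signal loss, or poor fit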
* = called active by the depositor; i = inactive; ? = inconclusive; . = no result given.

SMILES | N-glyco inh | RAD52 anneal inh | dFosB activator | PvdQ inh | RAD54 inh | F508del corr | DNA binding | RAD52 DNA ctr
N=c1c(C(=O)NCCN2CCOCC2)cc2c(=O)n3ccccc3nc2n1CCCN1CCOCC1 | 1.5 | 77.0* | 13.7 | -3.5 | 56.8* | -0.2 | 6.9% | i
Cn1c(NCCN2CCCC2)nc2cc(-c3ccccc3)sc2c1=O | 17.9 | 52.4* | . | . | ? | -3.3 | -19.6% | i
O=S(=O)(c1ccc(-c2nnc(SCc3ccccc3)o2)cc1)N1CCCC1 | -4.0 | . | 1.3 | -9.8 | ? | . | 7.8% | .
CN(C)CCCNc1nc2cc(-c3ccccc3)sc2c(=O)n1C | 1.5 | 53.5* | . | . | ? | 0.2 | -15.5% | i
CNc1cncc(-c2cc(OC)ccc2OC)n1 | -0.5 | -14.0 | . | . | 5.0 | 1.8 | . | .
c1cc(OCCCN2CCCCC2)ccc1CN1CCCCC1 | -5.4 | 21.0 | -4.2 | 7.6 | 0.3 | 3.2 | . | i
CCC(=O)N[C@H]1C=C[C@H](CC(=O)NCc2cc(F)cc(F)c2)O[C@@H]1CO | . | -12.2 | . | . | -3.8 | 1.6 | . | .
O=C(C[C@@H]1CC[C@H](NC(=O)c2cccnc2)[C@H](CO)O1)NCCN1CCCCC1 | . | 1.9 | . | . | 4.6 | 6.6 | . | .
CN(C)CCNc1ncnc2sc(-c3ccccc3)cc12 | 8.5 | 58.6* | 5.6 | -6.4 | 67.3* | -0.3 | -9.9% | i
Cc1ccc(S(=O)(=O)Nc2ccc(NC(=O)c3cccs3)cc2)cc1 | -2.5 | -19.7 | 4.9 | -12.3 | . | 0.2 | . | .
CCN1CCN(c2ccc(NC(=O)c3cc4ccccc4cc3OC)cc2C)CC1 | -6.8 | 83.4* | 13.6 | -6.5 | 53.5* | -7.3 | -1.8% | i
CCCN(C)C[C@@H]1Oc2ncc(C#Cc3ccc(OC)cc3)cc2C(=O)N([C@H](C)CO)C[C@@H]1C | . | -30.2 | . | . | -3.2 | -0.5 | . | .
CCCN(CCC)CCNC(=O)c1cc2c(-c3ccc(Cl)cc3)nn(C)c2s1 | 11.7 | 52.3* | -23.0 | 19.1 | 60.9* | -2.2 | -3.1% | i
CCN(CC)CCNc1ccc(CO)c2sc3ccccc3c(=O)c12 | 21.1 | 54.1* | 4.3 | -2.6 | 100.2* | 5.2 | 29.3µM* | 21.9µM*
Cc1ccc2nc(Cl)c3cc(C(=O)NCCCN4CCCC4)sc3c2c1 | 2.0 | 79.1* | -92.3 | -15.7 | 78.6* | 1.5 | -20.0% | 48.5µM*
CCN1CCc2c(sc(NC(=O)c3ccc(C(=O)c4ccccc4)cc3)c2C(N)=O)C1 | -7.8 | -41.0 | ? | -4.5 | ? | 0.9 | 9.2% | .
CCN(Cc1ccccc1)S(=O)(=O)c1ccc(C(=O)N(CCCN(C)C)c2nc3cc(C)cc(C)c3s2)cc1 | -5.5 | -13.2 | 5.0 | -0.8 | -2.6 | -0.8 | . | i
Cc1cc(C)c2c(c1)c1nnc(SCCN3CCCCC3)nc1n2C | -0.4 | 85.5* | -16.0 | 3.7 | 73.1* | 1.5 | 7.4% | i
OC(CN1CCCCC1)Cn1c2ccc(Cl)cc2c2cc(Cl)ccc21 (stereo unspecified) | 2.3 | 59.1* | -13.8 | -1.8 | 54.5* | -0.4 | 7.0% | i
COc1ccc2nc(C)cc(N/N=C/c3ccccc3)c2c1 | -20.7 | . | -55.4 | 3.2 | 29.6 | . | . | .
CCCN1CCN(CCCNC(=O)c2cc3c(=O)n(C)c4ccccc4c3n2C)CC1 | 7.4 | 26.4 | -29.0 | -21.9 | ? | -3.9 | -3.4% | .
CCc1ccc2nc3nc(C)cc(C)c3c(N)c2c1 | 85.1* | 82.5* | ? | -18.2 | 87.6* | 0.2 | -25.1% | i
COc1ccc(-c2nn(C)c3sc(C(=O)NCCN(C)C)cc23)cc1OC | 14.7 | 101.0* | 50.6* | 0.2 | 96.5* | 3.4 | -15.5% | i
CN(C)CCCNc1nc2cc(-c3ccc(F)cc3)sc2c(=O)n1C | 1.0 | 71.3* | . | . | 69.7* | -0.4 | -14.1% | i
COc1cccc(-c2cc(NC=O)c3ncc(-c4cccc(C(=O)NCCN(C)C)c4)n3c2)c1 | -7.8 | 94.2* | . | . | 81.0* | 2.1 | 8.0% | i
SMILES | N-glyco inh | RAD52 anneal inh | dFosB activator | PvdQ inh | RAD54 inh | F508del corr | DNA binding | RAD52 DNA ctr
Cn1cnc2cc(NC(=O)COc3ccccc3)ccc21 | -3.8 | -18.0 | 1.8 | 0.0 | . | -2.9 | . | .
C[C@@H]1CN([C@@H](C)CO)C(=O)Cc2cc(NC(=O)Nc3ccc(C(F)(F)F)cc3)ccc2O[C@@H]1CN(C)C(=O)Nc1ccc(F)cc1 | . | 2.2 | . | . | 4.2 | 4.3 | . | .
CCCCN(CC)CCNC(=O)c1cc2c(-c3ccc(Cl)cc3)nn(C)c2s1 | 17.6 | 50.5* | -37.0 | -8.2 | 81.8* | 0.9 | -12.0% | i
COc1ccc(Cc2c(-c3ccc(OC)c(OC)c3)nc3c(C)cc(Br)cn23)c(C)c1 | 1.6 | 51.9* | . | . | 60.2* | 1.8 | -8.2% | i
O=C(NCCCN1CCOCC1)c1cc(Cl)ccc1Cl | 0.9 | -2.6 | -2.1 | -15.2 | -0.1 | -3.8 | . | .
COc1cccc(-c2cc3nc(NCCN4CCCC4)n(C)c(=O)c3s2)c1 | 9.6 | 89.0* | . | . | 69.8* | 3.6 | -14.0% | i
Cc1ccc(C(=O)NNC(=O)CSc2nnc3c(n2)[nH]c2ccc(F)cc23)cc1 | -3.8 | . | -0.6 | -12.4 | 5.0 | . | . | .
CCC(=O)N1[C@H](CO)[C@H](c2ccc(-c3ccccc3OC)cc2)C12CN(C(C)=O)C2 | . | -20.8 | . | . | . | -2.1 | . | .
CCCN(CCC)CCCNC(=O)c1cc2c(-c3ccc(OC)c(OC)c3)nn(C)c2s1 | -0.7 | 89.8* | 0.0 | -1.1 | 104.3* | -0.2 | -12.7% | i
CN(C)CCNC(=O)c1cccc(-c2cnc3c(NC=O)cc(-c4ccc(S(C)(=O)=O)cc4)cn23)c1 | 1.8 | 95.7* | . | . | 65.0* | 2.7 | -16.6% | i
C[C@@H]1CN([C@H](C)CO)C(=O)Cc2cc(N(C)C)ccc2O[C@@H]1CN(C)S(=O)(=O)c1ccccc1 | . | -8.2 | . | . | -2.8 | 0.8 | . | .
COCCCN1C(=O)[C@@]2(Cc3ccccc31)c1ccccc1C(=O)N(Cc1ccccc1)[C@H]2c1ccc(CO)cc1 | . | 6.5 | . | . | 7.3 | 0.9 | . | .
O=C(C[C@@H]1CC[C@@H]2[C@H](COC[C@@H](O)CN2Cc2nccs2)O1)NCc1ccc(Cl)cc1 | . | 0.2 | . | . | 4.3 | -1.1 | . | .
CC(=O)Nc1cc(-c2ccc(N3CCN(C)CC3)cc2)cn2c(-c3ccc(S(C)(=O)=O)cc3)cnc12 | -4.0 | 73.3* | . | . | 104.1* | -1.7 | -5.3% | i
COc1cc2c(c(O)c1OC)C1Cc3ccc(OC)c(OC)c3CN1CC2 (stereo unspecified) | -0.4 | 6.6 | . | . | 15.3 | 5.9 | . | .
COc1ccc2sc3ccccc3c(=O)c2c1 | -0.1 | . | -16.8 | 7.4 | 15.7 | . | . | .

Bioassay records: PubChem, Broad Institute
